# Laboratory results taken from PubChem BioAssay AID1529 (NMMLSC, 2009).
# The whole screen tested about 290,000 compounds, of which about 4,200 (1.4%) were called active. This is one part of a sample in which actives are shown more often than they occur. Unmarked numbers belong to inactive results.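 Rule for the calls: active = binding response more than 3 SD above or below the average of its plate-row segment, actives on both sides; inconclusive = wells at one plate position flagged as instrument error; inactive = the rest.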
# Biological target: Mitogen-activated protein kinase kinase kinase 3 (Homo sapiens) (UniProt Q99759)
# Sequence (Q99759 whole entry, looked up): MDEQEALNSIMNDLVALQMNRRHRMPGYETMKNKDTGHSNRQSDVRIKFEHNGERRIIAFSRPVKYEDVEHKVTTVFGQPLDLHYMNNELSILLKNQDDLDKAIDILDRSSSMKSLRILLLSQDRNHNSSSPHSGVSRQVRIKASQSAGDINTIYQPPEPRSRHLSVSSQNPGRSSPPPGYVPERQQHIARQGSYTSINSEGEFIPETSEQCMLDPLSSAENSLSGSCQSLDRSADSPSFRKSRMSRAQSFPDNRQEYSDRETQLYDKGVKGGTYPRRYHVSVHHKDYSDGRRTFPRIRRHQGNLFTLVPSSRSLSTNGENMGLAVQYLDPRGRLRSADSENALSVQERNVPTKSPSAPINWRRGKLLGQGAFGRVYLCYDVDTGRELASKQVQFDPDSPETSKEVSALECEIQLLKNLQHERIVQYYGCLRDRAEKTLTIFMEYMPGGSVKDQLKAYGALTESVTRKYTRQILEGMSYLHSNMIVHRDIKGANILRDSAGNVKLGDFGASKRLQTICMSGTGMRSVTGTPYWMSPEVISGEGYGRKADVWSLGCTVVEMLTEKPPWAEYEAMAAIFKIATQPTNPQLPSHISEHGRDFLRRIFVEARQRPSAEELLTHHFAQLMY
# Experiment: modulators of MEKK3-MEK5 PB1 binding, primary screen, biochemical, wildtype MEKK3, multiplex bead flow cytometry, Alexa488-MEK5 (AID 1529);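 note: Alexa488 bead fluorescence after subtracting the streptavidin-only scavenger bead signal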
# Conditions: bead-based flow cytometry, Alexa488-MEK5 binding to MEKK3; at 10 µM; actives lie on both sides; 0 = blocked by unlabeled MEK5, 100 = vehicle
row,Structure (SMILES),binding response (% of control)
1,CC1CCCC(C)N1C(=O)CSc1nnnn1C1CCCC1 (centres undefined),101%
2,Cc1cccc(OCC(=O)Nc2ccc(C(=O)O)cc2NC(=O)COc2cccc(C)c2)c1,105%
3,Cc1ncc(CC(=O)n2cc(C(=O)c3cc(Cl)ccc3O)cn2)s1,109%
4,CCn1c(NC(=O)c2ccccc2)c(-c2cccs2)c(=O)c2ccccc21,82% [inhibitor] (active)
5,COc1ccc(C(=O)NCC(=O)N/N=C/c2ccc([N+](=O)[O-])s2)cc1OC,102%
6,O=C(CCn1nnc2ccccc2c1=O)N[C@@H](Cc1c[nH]c2ccccc12)C(=O)O,98%
7,CC(C)Nc1nnc(SCC(=O)/C=C2\N(C)c3ccccc3C2(C)C)s1,101%
8,COc1cccc(/C=N/NC(=O)c2[nH]nc3c2CCc2ccccc2-3)c1O,102%
9,CC1=CC(=C(C#N)c2nc3ccccc3s2)C=C(C)N1c1ccc(F)cc1F,104%
10,c1ccc(-c2nnc(SCc3nc4ccccc4[nH]3)o2)cc1,98%
11,Cc1ccc(CC2CC(=O)N(c3cc(C)ccc3C)C2=O)cc1 (centres undefined),101%
12,CC(NC(=O)c1cc2cc(Cl)ccc2oc1=N)c1ccccc1 (centres undefined),100%
13,CS(=O)(=O)Nc1cccc(C2=NN(S(=O)(=O)c3ccccc3)C(c3cccs3)C2)c1 (centres undefined),95%
14,CCCCC(CC)CNCc1cccn1CCN1CCOCC1 (centres undefined),100%
15,CCOc1ccc(C(=O)Nc2cc(OC)ccc2OC)cc1,97%
16,COc1ccccc1CCNS(=O)(=O)c1cn(C)nc1C,104%
17,COc1ccc(CNC(=O)C2CCN(S(=O)(=O)c3ccc(SC)cc3)CC2)cc1,101%
18,CN(CCc1ccccn1)C(=O)c1ccc(OC2CCN(CCc3ccccc3)CC2)cc1,98%
19,O=c1c2c(-c3ccccc3)ccnc2[nH]n1-c1ccccc1,109%
20,NC(=O)C1=C[C@@H](c2ccc3c(c2)OCO3)C[C@@H](OCCCCO)O1,102%
21,COc1cc(/C=N/NC(=O)Cc2ccccc2)cc(OC)c1OC,98%
22,Cc1nc2ccccc2nc(C)c1=NOCc1ccc(Cl)cc1Cl,98%
23,COc1cccc(NC(=O)CN(C)C(=O)/C=C/c2cc(OC)ccc2OC)c1,151% (active)
24,COc1ccc(C(CNC(=O)COc2ccccc2OC)N2CCCCC2)cc1 (centres undefined),100%

row,Structure (SMILES),binding response (% of control)
1,Cc1[nH][nH]c(=O)c1C(c1ccc(-c2ccc(Cl)cc2)o1)c1c(C)[nH][nH]c1=O,95%
2,CC(C)CN(Cc1c(O)ccc2c(=O)c(-c3ccccc3)coc12)CC(C)C,102%
3,O=C(OCc1cc2ccccc2[nH]c1=O)c1cccnc1,109%
4,Cc1c(C(=O)N2CCCC2)c(S(=O)(=O)NCC(C)c2ccccc2)c(C)n1C (centres undefined),101%
5,COCCCNC(=S)N(CCN(C)C)Cc1cc2cc3c(cc2[nH]c1=O)OCCO3,101%
6,Cc1[nH]c2ccccc2c1C(=O)COC(=O)c1c(-c2ccccc2)noc1C,108%
7,COc1ccc(-c2[nH]ncc2CN(C)Cc2c(C)n[nH]c2C)c(OC)c1,0% [inhibitor] (active)
8,CC(C)Oc1ccc(CCC(=O)NNC(=S)NCc2ccccc2)cc1,95%
9,CC1=NN(C(=O)CCc2ccccc2O)C(O)(C(F)(F)F)C1 (centres undefined),90%
10,O=Cc1ccc(Oc2cccc(C(F)(F)F)c2)nc1,98%
11,CCOC(=O)c1cn[nH]c1NC(=S)Nc1ccccc1,93%
12,CCc1ccc2nc(Nc3ncc(C(C)=O)c(C)n3)nc(C)c2c1,49% [inhibitor] (active)
13,CCOC(=O)C1CCN(c2ccc(C(=O)O)cc2[N+](=O)[O-])CC1,103%
14,C=CCSc1nnc2c(n1)-c1cccc3cccc-2c13,104%
15,O=C(CN(C(=O)c1nsc(Cl)c1Cl)c1cccc(F)c1)NC1CCCC1,99%
16,CC(=O)Cn1cnc2c(cnn2-c2ccccc2)c1=O,102%
17,COc1ccccc1CNC(=O)C1CCN(C(=O)[C@@H]2Cc3ccccc3CN2)CC1,101%
18,O=C(NCc1ccccc1Cl)NC(=O)c1csc([N+](=O)[O-])c1,0% [inhibitor] (active)
19,CC(=O)N1CCN(S(=O)(=O)c2ccc(C)c([N+](=O)[O-])c2)C1C(C)C (centres undefined),128% (active)
20,FC(F)Oc1ccc(NC(=S)NCc2ccco2)cc1Cl,99%
21,O=C(NCc1ccco1)c1ccc(Cn2c(=O)c3sccc3n(Cc3ccc(F)cc3)c2=O)cc1,115%
22,O=C(O)CSCc1nc2ccccc2s1,96%
23,Cc1cn(COC/C=C/c2ccccc2)c(=O)[nH]c1=O,-2% [inhibitor] (active)
24,COc1ccc2c(c1)C(=C(C#N)C#N)C(=O)N2CCc1ccccc1,96%

row,Structure (SMILES),binding response (% of control)
1,Cc1ccccc1OCC(=O)Nc1ccc(S(=O)(=O)N2CCOCC2)cc1,95%
2,Cc1ccc(CSc2nsc(C)c2C#N)cc1,103%
3,COc1ccccc1N1CCN(C(=O)c2ccc(S(=O)(=O)N3CCCCC3)cc2)CC1,102%
4,O=C(NCCCN1CCCCC1)C1CCCN(c2ncnc3c2nc2n3CCCCC2)C1 (centres undefined),94%
5,Cc1cc(C)cc(NC(=O)NCc2ccccn2)c1,101%
6,Cc1ccc(-c2nnc(CN3CCN(C)CC3)o2)cc1,112%
7,Cc1ccc(S(=O)(=O)NCC(C)NS(C)(=O)=O)cc1 (centres undefined),97%
8,O=S(=O)(c1ccccc1)c1nc(Cc2ccccc2)oc1N1CCOCC1,98%
9,COc1ccc(NC(=O)CCCC2CCCCC2)c(OC)c1,97%
10,CCC(=O)Nc1nnc(S(=O)(=O)N2CCCc3ccccc32)s1,98%
11,Cc1cc(=O)oc2cc(OC(C)C(=O)NCCc3ccc(S(N)(=O)=O)cc3)ccc12 (centres undefined),100%
12,C[N+](C)(C)CCNC(=O)c1c(O)c2c([nH]c1=O)CCCC2,78% [inhibitor] (active)
13,CCn1c(SCC(=O)NC2=NCCS2)nnc1C(C)NC(=O)c1ccccc1F (centres undefined),95%
14,CCOC(=O)c1cc2c(nc1NC(=S)Nc1ccccc1)CC(C)(CC)OC2 (centres undefined),128% (active)
15,CCc1cccc(CC)c1NC(=S)NCc1ccc2[nH]c(C)cc2c1,106%
16,CC(C)(C)c1nnc(NC(=O)C2c3ccccc3Oc3ccccc32)s1,45% [inhibitor] (active)
17,O=C(NCC1CCCCC1)c1cc(S(=O)(=O)N2CCCCC2)ccc1N1CCOCC1,4% [inhibitor] (active)
18,COc1cc2c(cc1OC)C(C(=O)Nc1cc(C)c(OC)c(C)c1)CC(=O)N2 (centres undefined),109%
19,CC(=O)C(C)n1cnc2scc(-c3ccc(C)cc3)c2c1=O (centres undefined),98%
20,CCC1Oc2ccccc2N(CC(=O)NCCCN2CCN(CC)CC2)C1=O (centres undefined),105%
21,Cc1cc(=O)cc(C)n1-c1ccc(Cl)c(Cl)c1,96%
22,CCOC(=O)CSc1nnc(NC(=O)C2CC(=O)N(c3ccc(F)cc3)C2)s1 (centres undefined),102%
23,Cc1cc(C)nc(-n2ncc3c2CC(c2ccc(C(C)C)cc2)CC3=O)n1 (centres undefined),148% (active)
24,NS(=O)(=O)c1ccc(NC(=O)COC(=O)c2ccco2)cc1,98%

row,Structure (SMILES),binding response (% of control)
1,CC1CCC2(CC1)NC(=O)N(CC(=O)c1ccc3c(c1)OCO3)C2=O (centres undefined),99%
2,COCCNC(=S)Nc1cc(S(=O)(=O)N2CCOCC2)ccc1N1CCCCC1,99%
3,C#CCOCCOCCOCCNc1nc(N2CCN(C(=O)C([C@@H](C)CC)n3cc(C(N)COC(=O)C(F)(F)F)nn3)CC2)nc(N2CCN(C(=O)[C@H](CCCCN)n3cc(C(N)CC(C)C)nn3)CC2)n1 (some centres undefined),120%
4,CN(c1ccccc1)c1ccc(/C=c2\s/c(=C(/C#N)C(=O)C(C)(C)C)n(Cc3ccco3)c2=O)cc1,47% [inhibitor] (active)
5,Cc1c(Cl)cccc1NC(=O)[C@@]1(CC(=O)O)CC(/C=C/c2ccccc2)=NO1,96%
6,CN(C(=O)c1cc2c(=O)n3ccccc3nc2s1)C1CCCCC1,100%
7,COc1ccc(C(=O)COC(=O)CNC(=O)c2cccs2)cc1Br,99%
8,CC1CN(CC(=O)NC(C)c2ccccc2)CC(C)O1 (centres undefined),101%
9,COc1ccccc1N=Cc1c(O)c2ccccc2oc1=O,121%
10,O=C(CNC(=O)c1ccc(Br)o1)NCC1CCCO1 (centres undefined),102%
11,O=C(Cc1cc(=O)[nH][nH]1)N/N=C/c1ccccc1[N+](=O)[O-],121%
12,CCc1ccc(-c2cc(C)no2)cc1S(=O)(=O)NCCc1ccc(S(N)(=O)=O)cc1,104%
13,O=C(COC(=O)c1ccccc1)Nc1cccc(S(=O)(=O)N2CCOCC2)c1,104%
14,O=C(Cc1cccc2ccccc12)Nc1ccc2oc(-c3ccccc3)nc2c1,129% (active)
15,CCn1c(NCCc2ccc(OC)c(OC)c2)nc2c1c(=O)n(C)c(=O)n2C,103%
16,CCOc1ccc(C(c2c(C)[nH][nH]c2=O)c2c(C)[nH][nH]c2=O)cc1OCC,152% (active)
17,CCOC(=O)c1ccc(NC(=S)Nc2cc(C)cc(C)n2)cc1,77%
18,O=C(COC(=O)c1ccc(N2CCCC2=O)cc1)c1ccc(OC(F)F)cc1,1% [inhibitor] (active)
19,O=C(O)c1cccnc1NC1CCCC1,80% [inhibitor] (active)
20,CCOC(=O)COn1c(=O)c(-c2ccc(OCC)cc2)[n+]([O-])c2ccccc21,109%
21,COc1ccccc1C(=O)Nn1c(-c2cccs2)nc2ccccc2c1=O,111%
22,COc1ccc2c(c1)CCNC2Cc1ccc(OC)c(O)c1 (centres undefined),98%
